D2 antag – HTS Assay for Allosteric Antagonists of the Human D2 Dopamine Receptor: Primary Screen for Antagonists; D(2) dopamine receptor (Homo sapiens), P14416; HEK293 TREx D2 cells, calcium flux, dopamine EC80; inhibition, % at 10 µM; hit rate 2% among 340,000; AID 485344, 2010; in the data active means inhibition above about 30%; inactive means below that, where a call was filed
Target sequence (P14416 whole entry, looked up): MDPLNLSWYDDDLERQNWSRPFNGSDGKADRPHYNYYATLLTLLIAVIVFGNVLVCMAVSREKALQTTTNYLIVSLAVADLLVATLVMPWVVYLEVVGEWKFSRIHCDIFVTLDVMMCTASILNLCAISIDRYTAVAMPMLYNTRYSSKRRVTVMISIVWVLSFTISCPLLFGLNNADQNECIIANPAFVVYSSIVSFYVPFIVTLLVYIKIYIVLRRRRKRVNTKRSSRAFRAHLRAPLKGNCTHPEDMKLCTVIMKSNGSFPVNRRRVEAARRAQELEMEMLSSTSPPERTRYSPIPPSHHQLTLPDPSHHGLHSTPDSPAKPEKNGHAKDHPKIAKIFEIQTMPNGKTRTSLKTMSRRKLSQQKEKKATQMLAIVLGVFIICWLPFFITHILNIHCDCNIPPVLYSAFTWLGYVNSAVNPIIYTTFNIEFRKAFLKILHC
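HEK293 T-REx D2 cells, tet-induced, calcium dye no-wash. Cpd pintool add, 180 s kinetic, then EC80 DA, 180 s kinetic. Ca flux read.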
D2 ag-1 – HTS Assay for Allosteric Agonists of the Human D2 Dopamine Receptor: Primary Screen for Agonists; HEK293 T-REx D2 cells, calcium flux agonist mode; D(2) dopamine receptor (Homo sapiens), P14416; activation, % at 2 µM; hit rate 0.53% among 340,000;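 active means activation over 3 SD above normal in the single-dose calcium agonist read, cut at about 30% in these data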
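Agonism is scored from calcium flux in a force-coupled, inducible HEK293 cell line expressing D2, read kinetically for 180 s after compound addition against dopamine controls.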
D2 PAM-1 – Beta-Arrestin HTS for Positive Allosteric Modulators of the Human D2 Dopamine Receptor: Potentiators; potentiation, % (no concentration beside the values); DiscoveRx D2 beta-arrestin cells, luminescence, 90 min; 100% = 57 uM dopamine signal; hit rate 0.23% among 360,000; D(2) dopamine receptor (Homo sapiens), P14416; in the data active means potentiation above about 50%; inconclusive means mostly about 30% to 49%
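D2 cells co-treated with compound plus 50 nM dopamine (EC20) for 90 min at 37 deg C to detect potentiation. Beta-arrestin recruitment was read as enzyme-fragment luminescence after 1 h at ambient temperature. Full response was set by 57 uM dopamine.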
D2 ag-2 – Beta-Arrestin HTS for Positive Allosteric Modulators of the Human D2 Dopamine Receptor: Agonists; DiscoveRx PathHunter D2 beta-arrestin, luminescence, 90 min; 100% = 57 uM dopamine signal; hit rate 0.084% among 360,000; activation, % (test concentration not listed); D(2) dopamine receptor (Homo sapiens), P14416; in the data active means activation above about 40%; inconclusive means between about 15% and that limit
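Agonist mode: compounds alone added to overnight-plated D2 PathHunter cells for 90 min at 37 C, with 57 uM final dopamine (EC100) defining full response. Beta-arrestin recruitment detected by chemiluminescent reagent, read after 1 h at ambient temperature.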
D2 PAM-2 – HTS Assay for Positive Allosteric Modulators of the Human D2 Dopamine Receptor: Primary Screen for Potentiators; D(2) dopamine receptor (Homo sapiens), P14416; HEK293 T-REx D2, calcium flux, EC20 dopamine potentiation; potentiation, % at 10 µM; hit rate 0.34% among 340,000;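 active means potentiation over 3 SD above the plate norm, cut at about 30% in these data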
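Primary screen. Calcium kinetics in induced HEK293 T-REx D2 cells: compound pre-addition 180 s, EC20 dopamine, 180 s more.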
A number is an active result; i = inactive; ? = inconclusive; nt = no result given; ! = not active in a repeat. Most compounds without a hit are left out; they make up all but 2.4% or so of the library.

SMILES | D2 antag | D2 ag-1 | D2 PAM-1 | D2 ag-2 | D2 PAM-2
CCc1ccc(NC(=O)CC2C(=O)N(c3cccc(OC)c3)C(=O)N2Cc2ccco2)cc1 (stereo unspecified) | nt | i | nt | nt | i
CCOC(=O)CNC(=O)CSc1nnc(-c2ccc(OC)cc2)n1CC | 35 | i | i | i | i
CCN(CC)S(=O)(=O)c1cc(NC(=O)c2cc([N+](=O)[O-])ccc2N2CCOCC2)ccc1C | 37.3 | i | i | i | i
COc1ccc(CCNC(=O)CSc2cn(Cc3ccccc3)c3ccccc23)cc1OC | i | i | i | i | i
S=C(Nc1ccccc1)NC1CCN(Cc2ccccc2)CC1 | 92 | i | i | i | i
CCCNC(=O)Cn1c(=O)n(CC(=O)N2CCCCC2)c(=O)c2sccc21 | i | i | i | i | i
O=C(Nc1ccc(Cl)cc1)NC1CCCCC1Cc1ccco1 (stereo unspecified) | i | i | i | i | i
COc1ccccc1COC(=O)c1cccc(S(=O)(=O)N2CCCC2)c1 | 41.7 | i | i | i | i
C/C(=N/NC(=O)c1ccc(Br)o1)c1ccncc1 | 38.2 | i | i | i | i
Cc1ncc(C(=O)O)c(C(=O)O)c1N | i | i | i | i | 35.4
COc1cc(N=c2c([N+](=O)[O-])nn(-c3ccc4c(c3)OCCO4)n2O)cc(OC)c1 | i | i | 68.3 | i | i
COc1ccc(C(=O)O/N=C(\N)c2ccc(Cl)cc2)cc1 | i | i | i | ? | i
C=CCc1cc(Cl)ccc1OCCNCCOC | 55.2 | i | i | i | i
Cc1csc(Sc2ccc([N+](=O)[O-])cc2C(=O)OCC(=O)NC2CCCC(C)C2C)n1 (stereo unspecified) | i | i | i | i | i
O=C(COC(=O)/C=C/c1cccs1)NC(c1ccccc1)c1ccccc1 | i | i | i | i | i
CC(=C/c1ccc(C(C)C)cc1)/C=N/NC(=O)c1ccncc1 | 36 | i | i | i | i
OCCC1CN(CCCc2ccccc2)CCN1CCc1ccccc1 (stereo unspecified) | i | i | i | i | i
O=C(O)/C=C/C(=O)N1CCN(S(=O)(=O)c2cccc(C(F)(F)F)c2)CC1 | 31.1 | i | ? | i | i
COC(=O)c1ccc(-n2c(C)cc(/C=N/n3cnnc3)c2C)cc1 | 30.7 | i | i | i | i
CCc1ccccc1NC(=O)c1cnc2scc(C)n2c1=O | nt | nt | i | i | nt
COCCCNC(=O)C(=O)NCC(c1ccc2c(c1)OCO2)N1CCOCC1 (stereo unspecified) | nt | i | nt | nt | i
COc1cccc(CNC(=O)CN2C(=O)N(c3c(C)cccc3C)S(=O)(=O)c3ccccc32)c1OC | nt | i | nt | nt | i
CC(=O)c1cccc(NC(=O)CC2SC(N3CCCCC3)=NC2=O)c1 (stereo unspecified) | 45 | i | i | i | i
COc1ccc(Cn2c(=O)c3ccccc3n3c(-c4ccc(C)cc4)nnc23)cc1 | nt | i | nt | nt | i
Cc1ncc([N+](=O)[O-])n1CCO | 38! | i | i | i | i
SMILES | D2 antag | D2 ag-1 | D2 PAM-1 | D2 ag-2 | D2 PAM-2
O=C(CCS(=O)(=O)Cc1ccc(Cl)cc1)NCCCN1CCN(c2ccccc2F)CC1 | i | i | i | i | i
CCCCOC(=O)c1ccc(NC(=O)CSc2nc3c(c(=O)[nH]2)CCCC3)cc1 | nt | i | nt | nt | i
CCC(C)NC(=O)CCC(=O)N1Cc2ccccc2Oc2ncccc21 (stereo unspecified) | nt | i | nt | nt | i
Cc1nn2c(-c3ccco3)ccnc2c1-c1ccc(Cl)cc1 | nt | nt | nt | nt | i
COc1ccc(CCNC(=O)c2cnc3ccc(C)cn3c2=O)cc1OC | nt | i | nt | nt | i
COC(=O)[C@@]1(Cc2ccc(OC)cc2)[C@@H]2C(=CC(=O)[C@H]2CC(=O)C(=O)N2CCCC2)CN1C(=O)c1ccccc1 | 38.0 | i | i | i | i
C=CCN1C2CCCC1CC(NC(=O)Nc1cccc(C(C)=O)c1)C2 (stereo unspecified) | 33 | i | i | i | i
Cc1ccc(NC(=O)Cc2nnc(SCC(=O)NC3CCCC3)n2C)cc1C | 31.4 | i | i | i | i
CSCCC(NS(=O)(=O)c1cccs1)C(=O)Nc1ccc(C)c(Cl)c1 (stereo unspecified) | nt | i | nt | nt | i
CN(C)[C@@H]1CCC[C@H]1OC(=O)C(c1ccccc1)c1ccccc1 | 47 | i | i | i | i
Cc1ccc(SCc2cc(-c3ccc(Cl)cc3)no2)cc1 | nt | nt | i | i | 32
CC1CCCN(C(=O)CSc2c3c(nc4cc(Cl)ccc24)CCCC3)C1 (stereo unspecified) | nt | i | nt | nt | i
CCOc1ccc(N(C(=O)Cn2nnc3ccccc32)C(C(=O)NC(C)(C)CC)c2cccn2C)cc1 (stereo unspecified) | i | i | i | i | i
CCn1c(CC(=O)Nc2ccccc2F)nnc1SCC(=O)NC1CCCCC1 | i | i | i | i | i
CNC(=S)N(CCc1cccc(C)c1)Cc1cc2cc(OC)c(OC)cc2[nH]c1=O | 30.3 | i | i | i | i
CSc1ccc(-c2nc3cccc(C)n3c2Nc2ccc(Cl)cc2)cc1 | nt | i | nt | nt | i
O=C(NCCC(=O)N1CCC2(CC1)NCCc1[nH]cnc12)c1ccc(Br)cc1 | 32.0 | i | i | i | i
CCC1(C)NC(=O)N(CC(=O)N2CCC(Cc3ccccc3)CC2)C1=O (stereo unspecified) | i | i | i | i | i
CC(C)N(c1ccccc1)c1ccc(NC(=O)COC(=O)CCN2C(=O)c3cccc([N+](=O)[O-])c3C2=O)cc1 | i | i | 60.9 | ? | i
[O-][N+]1=c2ccc(Nc3ccccc3)cc2=NC12CCCCC2 | 32.5 | i | i | i | i
CN(C)S(=O)(=O)c1cccc(NC(=O)COC(=O)c2ccc([N+](=O)[O-])o2)c1 | i | i | 78 | i | i
COc1ccc(-c2cc(C)no2)cc1S(=O)(=O)NCCCN1CCCCCC1 | 34 | i | i | i | i
O=C(NCc1ccc(Cl)cc1)c1cc2ccccc2o1 | nt | i | nt | nt | nt
CCCCn1c2ccccc2c2nnc(SCC(=O)NC3=NN=C(c4ccccc4)CS3)nc21 | 70 | i | nt | nt | i
Cc1cc(S(=O)(=O)Nc2ccc(-c3ccc(N4CCCCCC4)nn3)cc2)c(C)cc1Cl | nt | i | nt | nt | i
COc1c(Br)cc(Br)cc1/C=N/NC(=O)c1cccnc1 | 90 | i | i | i | i
CCc1nc2nc(C)c(NS(=O)(=O)c3ccc(F)cc3)c(=O)n2[nH]1 | i | i | i | i | i
Cc1ccc(-n2ncc3c(=O)[nH]c(SCC(=O)N4CCOCC4)nc32)cc1 | i | i | i | i | i
O=C(CCCN1CCC(c2ccccc2)C1)c1ccc2c(c1)OCCO2 (stereo unspecified) | 79 | i | i | i | i

Screens deposited in PubChem BioAssay by National Center for Advancing Translational Sciences (NCATS).
